# Screening results deposited in PubChem BioAssay by several laboratories.
# CYP2C9 inhib – blockers of cytochrome P450 2C9 activity – biochemical, luminescence, ADME assay, primary screen | CYP2C9 Supersomes, luciferin-H conversion | hit rate 20% among 96,000 | inhibition, % at 5 µM | P11712 | AID 777, 2007;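 active means blocking of liver enzyme CYP2C9 beyond about 50% at 5 µM, limit read from the data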
# Cav3 T inh – Cav3.2 calcium influx blockers – cell-based, Fluo-4 calcium fluorescence, FDSS, MLSMR library, primary screen; Cav3.2-expressing cells; hits give low values; B-score at 10 µM; hit rate 4% among 100,000;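 active means single-dose well whose peak fluorescence ratio is a statistical outlier from its plate by either plate-standardised score or position-corrected B-score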
# CYP2C19 activ – human CYP2C19 activators, primary screen, biochemical, luminescence; recombinant CYP2C19, luciferin-H EGE luminescence; hits give high values; 0 = fully inhibited enzyme, 1 = untreated enzyme; activation factor at 5 µM; 96,000 tested, under 10 active;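 active means activation factor of at least 2 at 5 µM in the primary screen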
# Target sequence (P33261 whole entry, looked up): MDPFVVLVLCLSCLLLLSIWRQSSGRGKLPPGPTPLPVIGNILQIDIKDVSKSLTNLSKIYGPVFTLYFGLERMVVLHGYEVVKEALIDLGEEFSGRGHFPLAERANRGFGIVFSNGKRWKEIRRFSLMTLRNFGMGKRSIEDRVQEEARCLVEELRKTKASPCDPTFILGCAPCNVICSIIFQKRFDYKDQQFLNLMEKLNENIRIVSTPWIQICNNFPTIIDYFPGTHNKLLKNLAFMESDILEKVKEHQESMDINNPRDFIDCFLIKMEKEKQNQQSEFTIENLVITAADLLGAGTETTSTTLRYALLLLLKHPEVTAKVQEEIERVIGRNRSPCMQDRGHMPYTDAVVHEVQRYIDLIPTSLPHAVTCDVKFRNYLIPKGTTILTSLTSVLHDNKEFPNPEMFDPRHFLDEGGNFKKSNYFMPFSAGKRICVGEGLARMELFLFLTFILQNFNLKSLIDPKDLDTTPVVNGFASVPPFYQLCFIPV
# CYP2C19 inh – blockers of cytochrome P450 2C19 activity – biochemical, luminescence, ADME assay, primary screen; P33261; CYP2C19 Supersomes, luciferin-H EGE luminescence, 30 min; inhibition, % at 5 µM; hit rate 21% among 96,000; AID 778, 2007;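 active means CYP2C19 inhibition above a set limit at 5 µM in the primary screen, cut at about 50% in these data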
# CYP2C9 act – human CYP2C9 activators, primary screen, biochemical, luminescence. Cytochrome P450 2C9 (Homo sapiens), P11712. recombinant CYP2C9, luciferin-H conversion; hits give high values; factor 1 = untreated enzyme, 0 = blocked. activation factor at 5 µM. hit rate 1.4% among 96,000. AID 1024, 2008;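 active means activation factor of 2 or more for CYP2C9 at a 5 µM dose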
# Hits are given with their value; n = inactive; x = not tested or not shown. Only some compounds are listed: those with a hit (about 27% of all), similar ones and a draw of the others.
SMILES,CYP2C9 inhib,Cav3 T inh,CYP2C19 activ,CYP2C19 inh,CYP2C9 act
CC(C)(C)C(=O)/C=C(N)/C=C/c1ccccc1,n,n,n,n,n
CCOc1ccc(CNC(=O)NS(=O)(=O)c2ccc(OC)cc2)cc1,n,n,n,n,n
CC1CCCN(C(=O)CSc2cnc3ccccc3n2)C1 (stereo unspecified),n,n,n,50,n
O/N=C1\CCCc2nnc3c(c21)CCCC3,n,n,n,n,2.9
O=C(NCc1ccccc1)C(=O)NCC1OCCN1S(=O)(=O)c1ccc2c(c1)OCCO2 (stereo unspecified),x,n,x,x,x
COC(=O)C1CCN(C(=O)Cc2ccc(Br)cc2)CC1,n,n,n,90.2,n
Clc1ccc(-n2ncc3c(NCCCn4ccnc4)ncnc32)cc1,92.6,n,n,94.6,n
COc1ccccc1NC(=O)CN(C)S(=O)(=O)c1cc(C)ccc1OC,63,n,n,94,n
CC1CN(C2CCN(S(=O)(=O)Cc3ccccc3)CC2)CC(C)O1 (stereo unspecified),n,n,n,n,n
COc1ccc(-c2nnn(CC(=O)N(C3CCCC3)C(C)C(=O)NC3CCCC3)n2)cc1OC (stereo unspecified),59,n,n,81,n
O=C(CN1C(=O)c2cccc3cccc1c23)N1CCc2ccccc2C1,n,n,n,63.8,n
CCn1cc(Cl)c(C(=O)N2N=C3/C(=C/c4cccs4)CCCC3C2c2cccs2)n1 (stereo unspecified),x,-5.6,x,x,x
O=C(COc1ccccc1)Nc1nccs1,x,n,x,x,x
COc1cc(NC(=O)C2CCC(CNc3c(N4CCC(C)CC4)c(=O)c3=O)CC2)cc(OC)c1 (stereo unspecified),51.2,n,n,n,n
O=S(=O)(c1cc(F)cc(F)c1)N1CCN(c2ncccn2)CC1,n,n,n,72,n
CCN(CC)S(=O)(=O)c1ccc(-c2nnc(SCC(=O)Nc3ccc(OC)cc3)o2)cc1,x,n,x,x,x
Cc1ccc(NC(=O)COc2ccc(/C=C3/SC(=Nc4ccccc4)N(Cc4cccnc4)C3=O)cc2)cc1,53,n,n,n,n
O=C(c1cnsn1)N1CCN(c2ccccn2)CC1,n,n,n,n,n
CC1CCCCC1NC(=O)CSc1nnnn1-c1ccccc1 (stereo unspecified),n,n,n,89,n
Cn1c(=O)c2c(SCc3cccnc3)nc(C3CC3)nc2n(C)c1=O,57,n,n,88,n
Cc1ccsc1C(=O)Nc1nnc(-c2ccco2)o1,57,n,n,n,n
COC(=O)CSCc1nc2ccccc2[nH]c1=O,x,n,x,x,x
CCC(CC)NC(=O)Cc1ccccc1OC,n,n,n,77.9,n
COc1ccccc1NC(=O)C(CC(C)C)NC(=O)C1CCCCC1 (stereo unspecified),n,n,n,51,n
O=C(CSc1nc(-c2ccco2)cc(C(F)(F)F)n1)NC1CCCC1,94,n,n,82,n
SMILES,CYP2C9 inhib,Cav3 T inh,CYP2C19 activ,CYP2C19 inh,CYP2C9 act
Cc1ccc(CN2CCN(c3ncccn3)CC2)o1,n,x,n,68,n
CC(NC(=O)Cn1c(=O)oc2cc(S(=O)(=O)N3CCCC3)ccc21)c1ccccc1 (stereo unspecified),90,n,n,n,n
Cc1ccc(C(=O)CNc2ccc(Br)cc2)cc1,n,n,n,75,n
Cc1cc(C)c(S(=O)(=O)N2CCCCC2)cc1N(C)S(=O)(=O)c1ccc(Cl)cc1,71,n,n,n,n
CC(/C=N/NC(=O)Cc1cc(=O)[nH][nH]1)=C\c1ccccc1,n,n,n,n,n
Cc1ccc(CSCCNC(=O)CN2C(=O)c3ccccc3S2(=O)=O)cc1,x,n,x,x,x
O=C(NCc1ccco1)C1CCCN(S(=O)(=O)c2ccc(Cl)cc2)C1 (stereo unspecified),n,n,n,n,n
O=c1[nH]c(SCc2n[nH]c(=S)n2-c2ccccc2)nc2sc3c(c12)CCC3,71.8,n,n,n,n
COC(=O)CSC1=C(C#N)C(c2cccc(OC)c2)CC(=O)N1 (stereo unspecified),75.2,n,n,71.3,n
Clc1ccc(OCc2cc(-c3ccccc3)no2)c(Cl)c1,n,n,n,n,n
CCOC(=O)N1CCN(S(=O)(=O)c2ccc3c(c2)CCN3C(=O)C2CC2)CC1,n,n,n,n,n
O=C(NCC1CC1)C1CCCN(S(=O)(=O)c2ccc(-n3cnnn3)cc2)C1 (stereo unspecified),n,n,n,n,n
COc1cccc(CNC(=O)C2CCN(S(=O)(=O)N3CCCC3)CC2)c1,n,n,n,n,n
Cc1ccc(-n2c(Cc3cccn3C)nnc2SCC(=O)NCc2ccc3c(c2)OCO3)cc1,83.9,-5.01,n,56.7,n
O=C(CSc1nnc(-c2ccc3c(c2)OCCO3)o1)N1CCCC1,n,x,n,n,n
CCCN1C(=O)c2ccccc2NC1c1cc(OC)c(OC)c(OC)c1 (stereo unspecified),x,n,x,x,x
COc1ccc(Cl)cc1NC(=O)CSc1nnc(COc2ccccc2)n1N,n,n,n,n,n
O=S(=O)(c1ccccc1)C1(S(=O)(=O)c2ccccc2)CCCC1,58,x,n,98,n
CCN(Cc1ccccc1)C(c1ccccn1)c1nnnn1C1CCCCC1 (stereo unspecified),x,-3.96,x,x,x
COc1ccc(CCNc2c([N+](=O)[O-])c(=O)oc3ccccc23)cc1OC,n,n,n,59,n
CCN1CCN(c2oc(COc3ccc(-c4ccccc4)cc3)nc2C#N)CC1,81.3,n,n,93.2,n
CCn1c(SCC(=O)N2CCCc3ccccc32)nc2c(c1=O)SC(C)C2 (stereo unspecified),x,n,x,x,x
Cc1cccc(OCC(=O)Nc2ccc(C(=O)NCc3cccnc3)cc2)c1,n,x,n,53,n
O=C(CN1C(=O)C2C3C=CC(C3)C2C1=O)Nc1nc(SCc2ccc(Cl)cc2)n[nH]1 (stereo unspecified),n,-8.3,n,60,n
CC(C)CNC(=O)COc1ncnc2ccccc12,n,n,n,n,n
SMILES,CYP2C9 inhib,Cav3 T inh,CYP2C19 activ,CYP2C19 inh,CYP2C9 act
S=c1[nH]nc(Cc2cccc3ccccc23)n1-c1ccccc1,90.4,n,n,n,n
Nc1c(C(O)(C(F)(F)F)C(F)(F)F)ccc2ccccc12,x,n,x,x,x
O=c1[nH]c2c(s1)C(c1ccco1)C1C3CCC(C3)C1S2 (stereo unspecified),n,n,n,82.7,n
COc1ccccc1S(=O)(=O)Cc1ccc(C(=O)N2CCN(c3ccccc3)CC2)o1,n,n,n,n,n
CC(C)CN(CC(C)C)S(=O)(=O)N1CCC(C(=O)NCc2ccccn2)CC1,n,n,n,n,n
CCOC(=O)Cn1c(=O)cnc2ccccc21,n,n,n,n,n
CCCN(CCC)S(=O)(=O)c1ccc(NC(=O)c2cc(C(=O)OC)cc([N+](=O)[O-])c2)cc1,n,n,n,n,n
